{"source": "PubChem BioAssay (NCI)", "note": "Compounds without any hit were thinned out: in the full panel of roughly 79,000, 15% have a hit. Active and inactive are the calls of the source. Rule as the data show it: active = growth inhibition above about 70%; inactive = the rest."}
{"assay": "NCI Yeast Anticancer Drug Screen. Data for the bub3 strain (AID 167)", "settings": "S. cerevisiae bub3 mutant strain, at 50.0 µM, active compounds read high", "description": "Growth inhibition of yeast strains with defined genetic alterations is measured as a screen for potential anti-cancer activity. Selected strains with alterations in DNA damage repair or cell cycle control were exposed to compounds and growth inhibition was measured relative to vehicle treated controls. The strain used in this assay is bub3"}
{"smiles": "Cc1cc(N(CCC#N)CCC#N)ccc1N=Nc1ccc(C(=O)O)cc1", "growth inhibition": "-2.9% (inactive)"}
{"smiles": "CC(=O)Nc1c(C)cc(S(=O)(=O)O)cc1C", "growth inhibition": "28.6% (inactive)"}
{"smiles": "CC(=O)Oc1ccc(C2CC(=O)N(CCN(C)C)C2=O)cc1", "note": "(stereo not given)", "growth inhibition": "14.2% (inactive)"}
{"smiles": "O=c1oc2ccccc2c(O)c1C(c1ccc2c(c1)OCO2)N1CCCC1", "note": "(stereo not given)", "growth inhibition": "8.35% (inactive)"}
{"smiles": "Cn1ccnc1Sc1ccccn1", "growth inhibition": "7.3% (inactive)"}
{"smiles": "CCc1nc2c(c(=O)n(C)c(=O)n2C)n1C", "growth inhibition": "2.85% (inactive)"}
{"smiles": "Cc1cc(N(C)c2ccccc2)nc(N(C)c2ccccc2)n1", "growth inhibition": "-23.3% (inactive)"}
{"smiles": "COc1ccc(N2C(=O)C(=O)C3(CCCCC3)C2=O)c2ccccc12", "growth inhibition": "1.05% (inactive)"}
{"smiles": "CNC(=S)NNc1ncnc2c1ncn2-c1ccc(C)cc1", "growth inhibition": "11.4% (inactive)"}
{"smiles": "O/N=C1/C(=C/c2ccc(F)cc2)CCCC1C(NO)c1ccc(F)cc1", "note": "(stereo not given)", "growth inhibition": "-6% (inactive)"}
{"smiles": "Nc1nc(N)nc(-c2cc(Br)c(N)c(Br)c2)n1", "growth inhibition": "3.3% (inactive)"}
{"smiles": "O=c1cc(CNC2CC3CCC2C3)[nH]c(=O)[nH]1", "note": "(stereo not given)", "growth inhibition": "0.2% (inactive)"}
{"smiles": "Cc1cc(C)n(C2=NCCN2)n1", "growth inhibition": "4.2% (inactive)"}
{"smiles": "CCOC(=O)NC(C(N)=O)C(N)=O", "growth inhibition": "-13.3% (inactive)"}
{"smiles": "O=C(NC(=S)c1ccccc1)Nc1ccccc1", "growth inhibition": "24.4% (inactive)"}
{"smiles": "CCCCCCCCCCCCCCOc1ccc(Sc2ccc([N+](=O)[O-])cc2)cc1", "growth inhibition": "5.8% (inactive)"}
{"smiles": "CCCN(C(=O)c1ccccc1)C(C#N)c1ccc(C(C#N)N(CCC)C(=O)c2ccccc2)cc1", "note": "(stereo not given)", "growth inhibition": "-11.8% (inactive)"}
{"smiles": "Cc1nc(Cl)c(Cl)c(Cl)n1", "growth inhibition": "-4% (inactive)"}
{"smiles": "Cc1cc(C(=O)C=[N+]=[N-])c(CN2C(=O)c3ccccc3C2=O)c(=O)n1C", "growth inhibition": "-13.5% (inactive)"}
{"smiles": "O=C1C2C3C=CC(O3)C2C(=O)N1N=C1CCCCC1", "note": "(stereo not given)", "growth inhibition": "12.6% (inactive)"}
{"smiles": "COc1ccc([C@@]23Oc4cc(OC)cc(OC)c4[C@]2(O)[C@H](O)[C@H](C(=O)N(C)C)[C@H]3c2ccccc2)cc1", "growth inhibition": "91.3% (active)"}
{"smiles": "COC(=O)c1ccc(/C=C2\\Oc3ccccc3C2=O)cc1", "growth inhibition": "-22.9% (inactive)"}
{"smiles": "COc1cc(C(c2c(O)c3ccccc3oc2=O)N2CCCC2)cc(OC)c1OC", "note": "(stereo not given)", "growth inhibition": "-0.3% (inactive)"}
{"smiles": "CCOC(=O)NC1OC(C(N)=O)C(O)C(O)C1O", "note": "(stereo not given)", "growth inhibition": "4.5% (inactive)"}
{"smiles": "CCN(C)C(=O)NC(C)=O", "growth inhibition": "2.5% (inactive)"}
{"smiles": "O=C(c1cccs1)c1ccc2ccccc2c1C(=O)O", "growth inhibition": "58.5% (inactive)"}
{"smiles": "Cc1ccc2nc(NS(=O)(=O)c3cc(C)c(Cl)cc3S)[nH]c2c1", "growth inhibition": "16.4% (inactive)"}
{"smiles": "CS(=O)(=O)OC1CCCS(=O)(=O)c2ccccc21", "note": "(stereo not given)", "growth inhibition": "-1% (inactive)"}
{"smiles": "CN1C(=O)CC2(C)c3cc(O)cc(Br)c3N(C)C12", "note": "(stereo not given)", "growth inhibition": "-6.25% (inactive)"}
{"smiles": "C=C1C(=O)OC2C1CCC1(C)CC(Br)C(=O)C(C)C21", "note": "(stereo not given)", "growth inhibition": "-5.85% (inactive)"}
{"smiles": "CC(=O)NCCN1CCN(C(C)=O)CC1", "growth inhibition": "-13.8% (inactive)"}
{"smiles": "CCCCOc1cc(C(=O)O)ccc1[N+](=O)[O-]", "growth inhibition": "-19.2% (inactive)"}
{"smiles": "CCN1CCCC(Cl)C1", "note": "(stereo not given)", "growth inhibition": "-12.4% (inactive)"}
{"smiles": "COC(=O)C(CC(=O)c1ccc2ccccc2c1)OC", "note": "(stereo not given)", "growth inhibition": "6.35% (inactive)"}
{"smiles": "COC(=O)c1sc2c(=O)c(C(=O)OC)c(C(=O)OC)sc2c(=O)c1C(=O)OC", "growth inhibition": "50.9% (inactive)"}
{"smiles": "CCOC(=O)CC[C@H](NC(=O)c1nc[nH]c1[N+](=O)[O-])C(=O)OCC", "growth inhibition": "-7.35% (inactive)"}
{"smiles": "COc1ccc(/C=C2\\NC(=O)NC2=O)cc1Br", "growth inhibition": "9.1% (inactive)"}
{"smiles": "CSc1ccc(NC(=O)c2ccc(C(=O)Nc3ccc(SC)cc3)cc2)cc1", "growth inhibition": "-1.95% (inactive)"}
{"smiles": "OC1C2CCC(C2)C1CN1CCOCC1", "note": "(stereo not given)", "growth inhibition": "4.95% (inactive)"}
{"smiles": "O=C(/C=C/c1ccccc1)NCC(O)CO", "note": "(stereo not given)", "growth inhibition": "0.5% (inactive)"}
